PubChem BioAssay (NCI)
This is part of a sample that, as a whole, favours compounds with a hit. Of some 79,000 tested, about 15% had one in any assay. Active and inactive are the calls of the source. No stated cut-off is given here; in the data, active means growth inhibition above about 70%; inactive means the rest.

Columns and labels:
[1] = NCI Yeast Anticancer Drug Screen. Data for the rad50 strain (AID 155);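 further: 0% = growth of vehicle-only cultures of the same strain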; settings: S. cerevisiae rad50 strain growth inhibition; at 50.0 µM; hits give high values
Procedure, shortened: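 Vehicle-treated cultures provide the reference for the growth inhibition reported for compound-exposed, repair-deficient yeast.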

[2] = NCI Yeast Anticancer Drug Screen. Data for the mec2-1 strain (AID 157); settings: S. cerevisiae mec2-1 strain, at 50.0 µM, hits give high values
Procedure, shortened: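 Strain: mec2-1 (DNA repair/cell cycle alteration). Compound exposure, then growth measured; inhibition expressed relative to vehicle.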

[3] = NCI Yeast Anticancer Drug Screen. Data for the sgs1 mgt1 strain (AID 161);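 further: 0% = growth of cultures given vehicle only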; settings: S. cerevisiae sgs1 mgt1 strain, at 50.0 µM, hits give high values
Procedure, shortened: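 Test agents were incubated with a DNA-repair-mutant yeast strain. Growth was then read and compared against vehicle-treated controls.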

[4] = NCI Yeast Anticancer Drug Screen. Data for the cln2 rad14 strain (AID 165);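 further: 0% = growth equal to vehicle treated cultures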; settings: S. cerevisiae cln2 rad14 strain, at 50.0 µM, hits give high values
Procedure, shortened: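 Compounds are applied to the cln2 rad14 yeast strain, and growth is then compared with that of vehicle-treated cultures to give inhibition.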

[5] = NCI Yeast Anticancer Drug Screen. Data for the bub3 strain (AID 167); settings: S. cerevisiae bub3 mutant strain, at 50.0 µM, hits give high values
Procedure, shortened: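 Mutant yeast screening strain plus compound; vehicle-treated cultures serve as the 0% inhibition reference.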

[6] = NCI Yeast Anticancer Drug Screen. Data for the mlh1 rad18 strain (AID 175); settings: S. cerevisiae mlh1 rad18 strain growth inhibition; at 50.0 µM; hits give high values
Procedure, shortened: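 Read-out is yeast growth inhibition, calculated against vehicle-only controls. The compound was applied to a strain engineered with DNA damage repair alterations.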

| SMILES | growth inhibition [1] | growth inhibition [2] | growth inhibition [3] | growth inhibition [4] | growth inhibition [5] | growth inhibition [6] |
| --- | --- | --- | --- | --- | --- | --- |
| CCCCCCCC/C=C\CCCCCCCC(=O)OCCN(CCOC(=O)CCCCCCC/C=C/CCCCCCCC)C(=O)COC(=O)CCCCCCC/C=C\CCCCCCCC | -9.3% (inactive) | -11.8% (inactive) | -24.4% (inactive) | -7.6% (inactive) | -7.35% (inactive) | 10.7% (inactive) |
| O=C(N/C=C(/c1ccccc1)S(=O)Cc1ccccc1)Nc1ccccc1Cl (stereo unspecified) | -8.45% (inactive) | -27.6% (inactive) | 0.85% (inactive) | -15.2% (inactive) | -9.7% (inactive) | -24.9% (inactive) |
| O=C(NCCCCCCCCCNC(=O)C12CC3CC(CC(C3)C1)C2)C12CC3CC(CC(C3)C1)C2 | 23.2% (inactive) | 9.2% (inactive) | 21.7% (inactive) | 29.5% (inactive) | -1.55% (inactive) | 28.4% (inactive) |
| C[CH2][Sn]([CH2]C)([n]1c2ccccc2c2c(C)c3cnccc3c(C)c21)[n]1c2ccccc2c2c(C)c3cnccc3c(C)c21 | 72.2% (active) | 14.7% (inactive) | 25.5% (inactive) | 44.5% (inactive) | 25.6% (inactive) | 71.3% (active) |
| CCCCCCCCC1CC(=O)OC1=O (stereo unspecified) | 0.05% (inactive) | 0.55% (inactive) | -0.65% (inactive) | 7.05% (inactive) | -1.55% (inactive) | -2.35% (inactive) |
| Cc1ccc2cccc(CCOC(=O)c3ccc([N+](=O)[O-])cc3)c2c1 | -13.5% (inactive) | -19.1% (inactive) | -15.3% (inactive) | -19.1% (inactive) | -8.35% (inactive) | 4.7% (inactive) |
| CC1(O)CCC(O)CC1CC[N+](C)(C)[O-] (stereo unspecified) | 7.35% (inactive) | 1.3% (inactive) | 8.8% (inactive) | 4.75% (inactive) | 3.3% (inactive) | 5.55% (inactive) |
| Fc1c(F)c(-c2c(F)c(F)c(Br)c(F)c2F)c(F)c(F)c1Br | 2.5% (inactive) | -14.6% (inactive) | -7.45% (inactive) | 6.15% (inactive) | 20.6% (inactive) | -0.65% (inactive) |
| COC(=O)C(Cc1nc2ccccc2[nH]c1=O)C(=O)C(=O)Nc1ccc(OC)cc1[N+](=O)[O-] (stereo unspecified) | -14.4% (inactive) | -9.5% (inactive) | 14.3% (inactive) | -77.2% (inactive) | -1.4% (inactive) | 5.5% (inactive) |
| CCN1C(=O)c2cc(=O)[nH]c(O)c2C1C (stereo unspecified) | 7.8% (inactive) | -2.7% (inactive) | -1.7% (inactive) | -20.4% (inactive) | -2.65% (inactive) | 10.9% (inactive) |
| CCCCCCCOC(=O)COc1ccc(Cl)cc1Cl | 11.1% (inactive) | 9.05% (inactive) | 10.8% (inactive) | 1.25% (inactive) | 9.8% (inactive) | 4.9% (inactive) |
| C[C@]12CC=CC(=O)[C@@]1(C)CCC(=O)C2 | 3.45% (inactive) | 0.95% (inactive) | -9.05% (inactive) | -25.4% (inactive) | -4.7% (inactive) | 8.1% (inactive) |
| C=CCCCCCCCCC(=O)Nc1cc(Cl)ccc1C | -0.25% (inactive) | -5% (inactive) | -10.4% (inactive) | -22.9% (inactive) | -10.8% (inactive) | -2.7% (inactive) |
| Cc1sc2nc3n(c(=O)c2c1C)N=C(c1ccc(Cl)cc1)CS3 | 6.6% (inactive) | -11.2% (inactive) | -6.65% (inactive) | 9.2% (inactive) | -0.8% (inactive) | -16.2% (inactive) |
| [Cu+2].[NH-]C(Cc1ccc(O)cc1)C(=O)O.[NH-]C(Cc1ccc(O)cc1)C(=O)O (stereo unspecified) | 13.1% (inactive) | 1.55% (inactive) | -12.6% (inactive) | 15.2% (inactive) | 1.65% (inactive) | 5% (inactive) |
| C=C1CC(C)(Cn2cnc3c(=O)[nH]cnc32)OC1=O (stereo unspecified) | 18.1% (inactive) | 22.7% (inactive) | 12.9% (inactive) | 8% (inactive) | 16.6% (inactive) | 21.6% (inactive) |
| COc1ccc(C2COc3cc4c(cc3C2)OCO4)cc1 (stereo unspecified) | -22.4% (inactive) | -26.1% (inactive) | -20.6% (inactive) | -2.3% (inactive) | 20.1% (inactive) | 4.9% (inactive) |
| SCCNCc1ccco1 | -31.4% (inactive) | -68.5% (inactive) | -15.9% (inactive) | 20.6% (inactive) | -32.6% (inactive) | 4.9% (inactive) |
| CN(CCCCl)Cc1ccccc1 | 1.85% (inactive) | -26.8% (inactive) | -24.7% (inactive) | 1.35% (inactive) | -14.3% (inactive) | -7.55% (inactive) |
| C=CCNC(=O)CN(CC(=O)OC)C1CCCCC1N(CC(=O)OC)CC(=O)OC (stereo unspecified) | -8.3% (inactive) | -6.6% (inactive) | -1.8% (inactive) | 6.75% (inactive) | 2% (inactive) | 1.75% (inactive) |
| CCCCc1[nH]nc(-c2n[nH]c(CCCC)c2C)c1C | 25.4% (inactive) | 14.1% (inactive) | 28.5% (inactive) | 7.95% (inactive) | 18.6% (inactive) | 27.9% (inactive) |

| SMILES | growth inhibition [1] | growth inhibition [2] | growth inhibition [3] | growth inhibition [4] | growth inhibition [5] | growth inhibition [6] |
| --- | --- | --- | --- | --- | --- | --- |
| O=C(O)CC12C3C4C5C3C1C5C42 (stereo unspecified) | 24.1% (inactive) | 17.1% (inactive) | 15.2% (inactive) | 8.5% (inactive) | 47.9% (inactive) | 26.6% (inactive) |
| O=C(O)C1CCC(=O)N1Cc1ccccc1 (stereo unspecified) | 1.35% (inactive) | -5.5% (inactive) | -7.75% (inactive) | -18% (inactive) | -7.05% (inactive) | -8.35% (inactive) |
| O=C(N/C(=C\c1ccccc1)C1Nc2ccccc2C(=O)O1)c1ccccc1 (stereo unspecified) | -6.8% (inactive) | 2.95% (inactive) | -19.6% (inactive) | -17.2% (inactive) | -8.95% (inactive) | -24.7% (inactive) |
| CCOC(=O)C(Cc1ccc(OCc2ccccc2)c(OCc2ccccc2)c1)(NC=O)C(=O)OCC | 36.6% (inactive) | -1.6% (inactive) | 19.8% (inactive) | -14.8% (inactive) | -9.9% (inactive) | 9% (inactive) |
| CC1CN(c2ccc(Cl)cc2)CC(C)(C)OC(=O)O1 (stereo unspecified) | -12.2% (inactive) | -16.1% (inactive) | -10.6% (inactive) | 0.2% (inactive) | 5.45% (inactive) | -2.5% (inactive) |
| O=S1c2ccccc2N=C(c2ccc3ccccc3c2)CC1c1ccccc1F (stereo unspecified) | -1.1% (inactive) | -2.95% (inactive) | 12.3% (inactive) | 4.45% (inactive) | 2.45% (inactive) | 6.8% (inactive) |
| CCCCCCCCCCCCOc1cccc(OCCCCCCCCCCCC)c1 | 29.4% (inactive) | -4.75% (inactive) | 21.8% (inactive) | -41.1% (inactive) | -1.9% (inactive) | -19.1% (inactive) |
| CCC(=O)/C=C/c1ccc(Cl)cc1 | 10.7% (inactive) | 8% (inactive) | 7.75% (inactive) | -25.6% (inactive) | -14.7% (inactive) | 11.3% (inactive) |
| Cc1ccccc1NCS(=O)(=O)O | 18.2% (inactive) | -18.3% (inactive) | 13.2% (inactive) | -6.35% (inactive) | -14.8% (inactive) | 4.6% (inactive) |
| COC(=O)C1CN(Cc2ccccc2)C(=O)C1=O (stereo unspecified) | -11.3% (inactive) | -8.75% (inactive) | 2.65% (inactive) | -5.1% (inactive) | 3.95% (inactive) | 15.2% (inactive) |
| O=C(O)C1CCCCN1O (stereo unspecified) | -7.85% (inactive) | -2.15% (inactive) | -15.9% (inactive) | 5.75% (inactive) | 10.9% (inactive) | -6.15% (inactive) |
| Cn1cnc([N+](=O)[O-])c1SC1=NCCS1 | 7.8% (inactive) | -1.4% (inactive) | 10.2% (inactive) | 25.3% (inactive) | 22.9% (inactive) | -7.5% (inactive) |
| O=C(Cn1c2c(c3ccccc31)CCCC2)N1CCCC1 | -11.8% (inactive) | -39.9% (inactive) | 0.05% (inactive) | 2.75% (inactive) | 7.05% (inactive) | -23.7% (inactive) |
| C=C(C(=O)NC1CCCCC1)c1ccccc1 | -9.2% (inactive) | -22.4% (inactive) | -8.2% (inactive) | -12.4% (inactive) | 8.25% (inactive) | 0% (inactive) |
| O=[N+]([O-])c1cc2c(c([N+](=O)[O-])c1)Nc1cc(Cl)ccc1O2 | 1.6% (inactive) | 19.8% (inactive) | 17.6% (inactive) | 11.8% (inactive) | 4.4% (inactive) | 26.9% (inactive) |
| Nc1nc2c(ncn2Cc2ccc(Cl)c(Cl)c2)c(=O)[nH]1 | -5.1% (inactive) | -7.4% (inactive) | -1.65% (inactive) | -10.1% (inactive) | -0.5% (inactive) | 2.55% (inactive) |
| CC(c1ccccc1)C(C)c1ccccc1 (stereo unspecified) | 12.7% (inactive) | -10.2% (inactive) | -16.6% (inactive) | -72.5% (inactive) | 7.6% (inactive) | -8.65% (inactive) |
| CCCCCCCN=C(N)CSSCC(N)=NCCCCCCC | 98.9% (active) | 99% (active) | 99.3% (active) | 98.7% (active) | 98.9% (active) | 99.2% (active) |
| CC(C)[C@@]12O[C@@H]1CC13OC1[C@@H](O)CC[C@@]32O (stereo partly specified) | -16.6% (inactive) | -1.05% (inactive) | -2.8% (inactive) | -27.9% (inactive) | -6.25% (inactive) | -20.8% (inactive) |
| CCOc1ccc(CO)cc1 | 8.5% (inactive) | 0.2% (inactive) | 8.55% (inactive) | 34% (inactive) | -8.95% (inactive) | -38.8% (inactive) |
